From PubChem
TDP1 cell noCPT: qHTS for Inhibitors of human tyrosyl-DNA phosphodiesterase 1 (TDP1): qHTS in cells in absence of CPT. 420,000 tested, 15% active. Potency, µM (top dose mostly 46.2 µM), inactives show top-dose activity change, negative = growth inhibition, usual class: inhibitors. DT40 Tdp1-/- hTDP1 cells, no CPT, ATP luminescence, 48 h; also: nearly all actives have a fitted effect of over 55% in size
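Growth of hTDP1-complemented DT40 Tdp1-knockout cells is measured by ATP luminescence after at least 48 hr compound exposure at 37 °C, with DMSO substituting for the 20 nM CPT used in the parallel screen.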
VP16 counter: Gal4-VP16 reporter inhibition counter-screen; Drosophila S2 Gal4-VP16 UAS-luciferase, luminescence, 20 h; Potency, µM (top dose mostly 53.6 µM), for the others: at the top dose activity, negative = inhibition, actives largely listed as inhibitors; 310,000 tested, 3.5% active; AID 2546;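 also: Gal4-VP16 expression switched on by copper sulfate through the metallothionein promoter; nearly all actives have a fitted effect of over 50% in size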
TDP1 block: blocks human tyrosyl-DNA phosphodiesterase 1; Q9NUW8; recombinant TDP1, AlphaScreen DNA substrate cleavage; Potency, µM (titrated, usually from 130 µM), for the others: top-dose activity change, negative = inhibition, most hits filed as inhibitors; 350,000 tested, 0.28% active; AID 485290; also: nearly all actives have a fitted effect of over 40% in size
Target sequence (Q9NUW8 whole entry, looked up): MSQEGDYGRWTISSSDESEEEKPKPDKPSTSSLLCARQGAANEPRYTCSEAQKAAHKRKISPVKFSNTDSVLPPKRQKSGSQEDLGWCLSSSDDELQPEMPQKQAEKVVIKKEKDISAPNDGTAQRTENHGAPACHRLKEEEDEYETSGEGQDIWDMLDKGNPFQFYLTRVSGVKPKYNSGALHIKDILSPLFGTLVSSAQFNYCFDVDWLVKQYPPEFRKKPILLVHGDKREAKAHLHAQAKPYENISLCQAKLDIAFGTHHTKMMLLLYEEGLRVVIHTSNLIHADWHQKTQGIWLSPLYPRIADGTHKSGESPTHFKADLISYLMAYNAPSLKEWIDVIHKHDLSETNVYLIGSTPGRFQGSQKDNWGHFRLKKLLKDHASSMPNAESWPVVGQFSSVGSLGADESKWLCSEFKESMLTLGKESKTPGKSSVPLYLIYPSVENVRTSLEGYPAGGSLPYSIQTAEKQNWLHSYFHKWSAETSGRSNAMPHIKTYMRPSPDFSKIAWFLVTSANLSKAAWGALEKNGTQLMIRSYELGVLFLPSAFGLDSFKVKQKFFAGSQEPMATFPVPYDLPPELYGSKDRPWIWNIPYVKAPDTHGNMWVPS
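Compounds were preincubated with Tdp1 (1 nM final) for 15 min at room temperature before substrate (15 nM final) started a 5 min reaction; beads (10 ug/ml final) were then added for 10 min before AlphaScreen detection.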
TDP1 cell CPT: growth inhibition of DT40 Tdp1-/-;hTDP1 cells with camptothecin (screen for TDP1 inhibitors); 420,000 tested, 12% active; AID 686979; Potency, µM (top dose mostly 46.2 µM), for the others: at the highest dose activity change, negative = growth inhibition, usual class: inhibitors; chicken DT40 Tdp1-/-;hTDP1 cells + 20 nM CPT, ATP luminescence, 48 h; also: nearly all actives have a fitted effect of over 55% in size
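Chicken DT40 Tdp1-/- cells stably complemented with human TDP1 were seeded at 400 cells/well in medium containing 20 nM camptothecin, exposed to pin-transferred compounds, and grown at 37 °C for at least 48 hr. Viability was read as ATP luminescence.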
RORgamma inh: inhibitors of mouse ROR gamma transcriptional activity; Drosophila S2 Gal4-RORgamma UAS-luciferase reporter, 20 h; Potency, µM (top dose mostly 53.6 µM), for the others: at the highest dose activity change, negative = inhibition, actives largely listed as inhibitors; 310,000 tested, 5.4% active; P51450; also: nearly all actives have a fitted effect of over 60% in size
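In this cell-based reporter format, copper sulfate (700 uM final) drives Gal4–ROR gamma fusion expression from a metallothionein promoter in Drosophila Schneider cells; compounds preincubated 1 hr, reporter read after 20 hr at ambient temperature.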
Starred values were filed as active, the others as inactive; ? = inconclusive; / = no result given; [ ] = another dose, or the depositor's remark. This is a sample that favours compounds with a hit; in the whole collection about 19% have one here. Calls follow the shape of the dose curve; as a rule, active = well fitted curve in the direction sought with a large enough effect; inconclusive = small, poorly fitted or top-dose-only effect, or another doubt; inactive = no such curve, though single readings can be large; an effect the other way counts as inactive or inconclusive. % is scaled to controls: 0 for no effect and ±100 for the full control effect; potency is read from the fitted curve at half-maximal effect.

SMILES | TDP1 cell noCPT | VP16 counter | TDP1 block | TDP1 cell CPT | RORgamma inh
O=C(COC(=O)c1c2c(nc3ccccc13)CCCCC2)NCc1ccc2c(c1)OCO2 | ? | ? | 3% | ? | 5%
OC1CC2CCC(C1)N2CCCN1c2ccccc2Sc2ccc(Cl)cc21 (configuration not stated) | 15µM* | / | / | 23µM* | /
CCn1c(SC)nnc1C1CCN(CC(=O)Nc2ccccc2N2CCOCC2)CC1 | ? | -1% | 8% | -25% | 1%
CCCCn1c(-c2ccco2)n[nH]c1=S | 2% | 7.1µM* | 6% | 5% | 4.5µM*
COc1ccccc1N1CCN(CC(=O)Nc2c(C)n[nH]c2C)CC1 | -1% | -7% | 0% | -8% | -13%
Cc1cc(C(=O)NCC2CCC3(CCN(Cc4ccc(-c5ccccc5)cc4)CC3)O2)n(C)n1 (configuration not stated) | 4.6µM* | / | / | ? | /
Cn1c(=O)c2c3c(sc2n2c(SCC(N)=O)nnc12)CC(C(C)(C)C)CC3 (configuration not stated) | ? | -11% | 4% | 23µM* | -29%
CN1C(=C2C(=O)OC(C)(C)OC2=O)Sc2ccccc21 | 18µM* | 0% | 4% | ? | ?
Cc1cc(=O)n2nc(N3CCC(C(=O)NCc4ccc(Cl)cc4)CC3)sc2n1 | ? | -3% | 4% | -9% | 25%
COCCn1c(SC2CCCCC2=O)nnc1-c1ccncc1 (configuration not stated) | -14% | 4% | / | -10% | 15%
Cc1cccc(NC(=O)CCC(=O)N/N=C/c2cc([N+](=O)[O-])ccc2O)c1 | ? | -7% | 7% | ? | 8.9µM*
Cn1cc(CCNC(=O)c2ccc3nc(Cc4ccccc4F)oc3c2)cn1 | -24% | 2% | 2% | ? | -22%
CCN(C(=O)CSc1nnc(CNc2cccc(OC)c2)n1C1CCCCC1)C1CCS(=O)(=O)C1 (configuration not stated) | ? | -7% | 5% | -12% | 6%
Cc1cccc(NC(=O)c2cc(-c3ccccn3)nc3ccccc23)c1C | 13µM* | ? | 0% | 23µM* | ?
O=[N+]([O-])c1ccc(Cl)c(CN2CCCCCC2)c1 | -19% | -5% | / | -25% | ?
O=C(/C=C/c1ccco1)c1ccc(O)cc1 | / | -8% | -3% | / | ?
CC(C)(C)c1ccc(C(=O)Nc2ccc(CN3CCS(=O)(=O)CC3)cc2)cc1 | 21µM* | ? | -6% | 16µM* | 32%
CC(=O)c1ccccc1NC(=O)c1ccc2c(c1)NC(=O)C(C)S2 (configuration not stated) | ? | / | / | 21µM* | /
CCC1(O)c2ccccc2-c2ncccc21 (configuration not stated) | -19% | 2% | 2% | -22% | -3%
COc1cccc(-n2c(COc3ccc(C)cc3)nnc2SCC(N)=O)c1 | -7% | 2% | 2% | -6% | 3%
O=C(C1CC1)N1CCc2cc(Br)cc(S(=O)(=O)N3CCN(c4ccccc4)CC3)c21 | -15% | / | 0% | -3% | /
Cc1ccccc1-c1nc2ccc(Cl)cc2c(=O)n1O | ? | ? | / | -16% | ?
CCCC(=O)NNc1c2ccccc2nc2ccccc12 | ? | -35% | 6% | -11% | 8%[10 µM]
O=C(NCCc1ccccc1)c1nn(-c2ccccc2Cl)nc1CO | 13µM* | / | 0% | 12µM* | /
C=C/C(C)=C/CC1C(=C)CCC2C(C)(C(=O)O)CCCC12C (configuration not stated) | 4% | -3% | / | 5% | 14%
SMILES | TDP1 cell noCPT | VP16 counter | TDP1 block | TDP1 cell CPT | RORgamma inh
Clc1ccc(Sc2cc(N3CCOCC3)nc(-c3ccccc3)n2)cc1 | 29µM* | -9% | 2% | ? | 18%
C=CCOc1ccc(CNn2nnnc2N)cc1 | ? | -1% | 3% | ? | ?
CCC(C)C1NC(=S)N(C2CCCCC2)C1=O (configuration not stated) | -15% | 11µM* | -2% | -6% | 6.3µM*
Cc1ccc(S(=O)(=O)Nc2ccccc2C(=O)Nc2nc(-c3ccc(F)cc3)cs2)cc1 | 2.6µM* | -8% | 2% | 3.3µM* | 16%
O=C(NCc1cccc(Cl)c1)C1CCCN(c2nn3cc(-c4ccc(F)cc4)nc3s2)C1 (configuration not stated) | 23µM* | / | 5% | ? | /
Cc1ccc(NC(=S)NNC(=O)CSc2nc3ccccc3c(=O)n2-c2ccc(C)cc2)cc1 | 16µM* | ? | 11% | -29% | ?
CCn1c(=O)cc(OCC(=O)N2CCN(c3cccc(C(F)(F)F)c3)CC2)c2ccccc21 | 23µM* | ? | 10% | 16µM* | 25%
Cc1ccc(-n2ncc(C(=O)NCCN3CCc4ccccc4C3)c2C2CCN(C(=O)OC(C)(C)C)CC2)cc1 | 18µM* | / | 1% | 21µM* | /
COc1ccc(-c2ccc(NS(=O)(=O)c3ccc(C(C)=O)cc3)cc2)nn1 | -22% | / | 2% | -28% | /
COc1ccc(C2NC(=O)Cc3cc(OC)c(OC)cc32)cc1OC (configuration not stated) | -17% | 3% | -2% | -22% | -9%
Cc1ccccc1C(=O)NNC(=O)C1CCN(C(=O)Nc2ccccc2)CC1 | -4% | / | 0% | 2% | /
CCCCOP(=O)(OCCCC)C1(NS(=O)(=O)c2ccccc2)C=CC(=O)c2ccccc21 (configuration not stated) | 23µM* | -24% | 11% | 16µM* | -54%
O=C1C=CN2CCCCC2CC1 (configuration not stated) | 16µM* | / | 4% | 10µM* | /
Cc1ccccc1NC(=O)Nc1nc(C2CCC(=O)N2)cs1 (configuration not stated) | -29% | / | / | ? | /
CN1C(=O)c2ccccc2Sc2ccc(NC(=O)COc3ccccc3)cc21 | 2.9µM* | / | -13% | 4.1µM* | /
COc1cccc2[nH]c3c(=O)n(CCN(C)C)cnc3c12 | 7% | 4% | 5% | -2% | -1%
CN(C)c1ncc2nc(CCc3ccccc3)c(=O)n(Cc3cccs3)c2n1 | 16µM* | -13% | / | ? | 11%
CC1CCN(c2c(NCC3CCC(C(=O)NCCc4ccc(Cl)cc4)CC3)c(=O)c2=O)CC1 (configuration not stated) | -84% | -6% | 5% | ? | 24%
Cc1ccc(-c2noc(CN3CCN(C(c4ccccc4)c4ccccc4)CC3)n2)cc1 | ? | -4% | 2% | ? | 14%
COc1ccc2nc(N3C(=O)C(O)=C(C(=O)c4ccco4)C3c3ccc(C)o3)sc2c1 (configuration not stated) | 18µM* | / | 6% | -17% | /
